Many of the other results were omitted from the sample, so hits are more common in it than they were.
mHTT CaM bind: inhibitors of human mutant huntingtin-calmodulin interaction. inhibition, % at 15 µM. P42858. AlphaScreen His-mHTT/GST-CaM binding, luminescence. 3.6% of 190,000 active;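 also: 0% = both proteins with DMSO and 100% = one protein alone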
Pf apPOL block: Pf-apPOL DNA polymerase inhibition; Recombinant Pf-apPOL, molecular beacon fluorescence, 1.5 h; inhibition, % at 10 µM; 0.25% of 210,000 active
Active calls of the source: *. Rule as the data show it: active = inhibition above about 50%; inactive = the rest.

N#CC1=C(N)OC(c2ccccc2)=C(n2cnc([N+](=O)[O-])n2)C1c1ccccc1 (stereo unspecified) was read as mHTT CaM bind 75* and Pf apPOL block 2.
CCN(CC)C(=O)Oc1ccc2c(c1)OC(=Cc1cc(OC)c(OC)c(OC)c1)C2=O was read as mHTT CaM bind -14 and Pf apPOL block -8.
Cc1nc2c(C(=O)NCc3ccc(F)cc3)cnn2c(C)c1Cc1ccc(F)cc1 was read as mHTT CaM bind 51* and Pf apPOL block -8.
Screening O=C(CN1CCN(Cc2ccccc2)CC1)N1CCCc2c1c(=O)oc1ccc(O)cc21 returned mHTT CaM bind 57* and Pf apPOL block 3.
Screening COc1cccc(Nc2nc(-c3ccc(OC)c(F)c3)cs2)c1 returned mHTT CaM bind 64* and Pf apPOL block -7.
For CN(C)c1ccc(C(=O)N2CCC(CCOc3cccc(F)c3)CC2)cc1 the results were mHTT CaM bind 15 and Pf apPOL block -4.
`COc1cccc(CN2CCc3nc(Nc4cc(OC)ccc4OC)ncc3C2)c1` gave mHTT CaM bind 15 and Pf apPOL block -5.
For O=C(O)C1C2C=CC(C2)C1C(=O)Nc1cccnc1 (stereo unspecified) the results were mHTT CaM bind -5 and Pf apPOL block -12.
Screening CNc1nccc(N2CCC(CC(=O)N(C)Cc3ccccc3)CC2)n1 returned mHTT CaM bind 13 and Pf apPOL block 2.
For O=C(CC1(O)C(=O)N(CCc2ccccc2)c2ccccc21)c1cccs1 (stereo unspecified) the results were mHTT CaM bind 8 and Pf apPOL block -10.
Screening Nc1nnnn1NCc1ccco1 returned mHTT CaM bind -2.
For CN(CC(=O)NCc1ccco1)S(=O)(=O)c1ccc2[nH]c3c(c2c1)CCCC3 the results were mHTT CaM bind 29 and Pf apPOL block -3.
For CCC(CC)NC(=O)C1CC(=O)N(CCc2c[nH]c3ccc(F)cc23)C1 (stereo unspecified) the results were mHTT CaM bind 3 and Pf apPOL block -5.
Screening C=CCc1ccccc1OCC(O)CN1CCN(c2cccc(Cl)c2)CC1 (stereo unspecified) returned mHTT CaM bind 99* and Pf apPOL block -2.
For COc1cc(/C=C2\C(=O)NN(c3ccc(Cl)c(Cl)c3)C2=O)cc([N+](=O)[O-])c1O the results were mHTT CaM bind 49 and Pf apPOL block -6.
`Cc1cc2nc(CN3CCN(c4cccc(Cl)c4)CC3)c(=O)[nH]c2cc1C` gave mHTT CaM bind -7 and Pf apPOL block 0.
For CSc1nnc2c(n1)OC(c1ccccc1O)Nc1ccccc1-2 (stereo unspecified) the results were mHTT CaM bind -4 and Pf apPOL block 2.
Screening CCOc1cc(C2c3sc(=O)[nH]c3SC3C4CCC(C4)C23)ccc1O (stereo unspecified) returned mHTT CaM bind 100* and Pf apPOL block -6.
`COc1ccc(N=c2scc(-c3ccc4c(c3)OCCO4)n2CCO)cc1` gave mHTT CaM bind 53* and Pf apPOL block -2.
`COc1ccc(/C=C2\C(=O)Nc3ccc(Br)cc32)cc1OC` gave mHTT CaM bind 90* and Pf apPOL block -3.
Screening COc1cc(NC(=O)Cn2cnc([N+](=O)[O-])n2)cc([N+](=O)[O-])c1 returned mHTT CaM bind 3 and Pf apPOL block 2.
Screening COc1ccc(C2CC(c3ccco3)=Nc3ccccc3S2)cc1OC (stereo unspecified) returned mHTT CaM bind 46 and Pf apPOL block -2.
`CCc1cc(-c2[nH]ncc2-c2ccc([N+](=O)[O-])cc2)c(O)cc1OC` gave mHTT CaM bind 95* and Pf apPOL block 6.
`COc1cc(NC(=O)c2ccccc2)c(OC)cc1NC(=O)CCc1ccccc1` gave mHTT CaM bind 27 and Pf apPOL block -12.
Screening Cc1ccc2nc3c(cc(C(=O)NCc4ccco4)c(=N)n3Cc3ccco3)c(=O)n2c1 returned mHTT CaM bind 66* and Pf apPOL block -5.
NC(=O)CC12CC3CC(C1)CC(c1ccccc1)(C3)C2 was read as mHTT CaM bind 4 and Pf apPOL block -9.
Screening O=C(NC(c1ccc([N+](=O)[O-])cc1)c1cc(Cl)c2cccnc2c1O)c1cccnc1 (stereo unspecified) returned mHTT CaM bind 53* and Pf apPOL block -9.
CCOC(=O)Cn1cnc2c(-c3cccc(C)c3)csc2c1=O was read as mHTT CaM bind -13 and Pf apPOL block 0.
Screening Nc1ccccc1S(=O)(=O)Nc1cccc2cccnc12 returned mHTT CaM bind 100* and Pf apPOL block -19.
For O=C(NCCC1CCN(C(=O)Nc2cccc(Cl)c2)CC1)Nc1cc(F)ccc1F the results were mHTT CaM bind -12 and Pf apPOL block -6.
For O=C(c1cccc(F)c1)N1CCCC2(CC(c3ccc(Cl)cc3)=CO2)C1 (stereo unspecified) the results were mHTT CaM bind -4 and Pf apPOL block -5.
For N#Cc1cc2cc3c4c(c2oc1=O)CCCN4CCC3 the results were mHTT CaM bind -3 and Pf apPOL block -4.
For Cc1cc(C2C3=C(CC(C)(C)CC3=O)N=C3c4ccccc4C(=O)C32)cc(C)c1O (stereo unspecified) the results were mHTT CaM bind 38 and Pf apPOL block 0.
For Cc1ccc(N2NC(=O)/C(=C\c3ccc(Cl)cc3)C2=O)cc1Cl the results were mHTT CaM bind 11 and Pf apPOL block 0.

High-throughput results deposited in PubChem by University of Kansas High Throughput Screening Laboratory.
